# According to PubChem BioAssay AID602376 (Johns Hopkins Ion Channel Center, 2012):
# Results with a measured potency or affinity are listed apart. Results filed as inconclusive are left out. The source made the active and inactive calls.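 How the source made its calls: active means raises choline transporter activity at one or more tested doses and gives a fitted dose-response curve; inconclusive means no clear call, values can overlap the other calls; inactive means no choline transporter activation at any dose, or no curve.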
# Biological target: High affinity choline transporter 1 (Homo sapiens) (UniProt Q9GZV3)
# Sequence (Q9GZV3 whole entry, looked up): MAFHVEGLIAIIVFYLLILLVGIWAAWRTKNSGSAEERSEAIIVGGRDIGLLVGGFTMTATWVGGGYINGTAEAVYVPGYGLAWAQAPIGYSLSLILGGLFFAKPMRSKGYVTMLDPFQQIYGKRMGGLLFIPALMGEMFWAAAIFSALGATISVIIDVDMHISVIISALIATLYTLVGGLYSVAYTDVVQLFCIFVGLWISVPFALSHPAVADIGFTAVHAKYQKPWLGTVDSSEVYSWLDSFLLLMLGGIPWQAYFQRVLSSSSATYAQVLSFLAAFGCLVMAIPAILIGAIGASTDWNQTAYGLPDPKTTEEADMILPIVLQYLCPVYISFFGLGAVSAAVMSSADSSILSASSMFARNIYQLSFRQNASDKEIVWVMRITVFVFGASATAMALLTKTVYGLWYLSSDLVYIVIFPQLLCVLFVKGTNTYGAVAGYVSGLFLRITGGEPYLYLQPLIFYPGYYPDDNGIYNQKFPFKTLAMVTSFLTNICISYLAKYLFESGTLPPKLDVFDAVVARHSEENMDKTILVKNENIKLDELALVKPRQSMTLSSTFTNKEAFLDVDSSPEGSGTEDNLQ
# Assay: CHT activators, dose response, cell-based, 10-point CRC, membrane potential dye (AID 602376)
# Details: HEK293-CHT, choline-induced membrane potential dye, cells express CHT LV-AA mutant; series mostly up to 67 µM; percent activation: at the top concentration
row,SMILES,percent activation
1,COc1ccc(C2NCc3ccc4c(c3-n3cccc32)OCO4)cc1O (stereo not drawn),112% (inactive)
2,CCCOC(=O)c1ccc(-[n+]2c(-c3ccccc3)cc(-c3ccccc3)cc2-c2ccccc2)cc1,105% (inactive)
3,CCCCCn1c(=O)c(C(=O)NCc2ccncc2)c(O)c2ccccc21,78.3% (inactive)
